# Records with an inconclusive call do not appear. A call without a number means that no potency is given here. Values without a mark were called inactive. Calls of active or inactive are those of the source. The call rests on the fitted dose curve.
# Experiment: Cytotoxicity counterscreen for inhibitors of SARS-CoV-2 cell entry (AID 1645845); further: nearly all actives have a fitted effect of over 50% in size
# Conditions: cell viability (SARS-CoV-2 entry assay cells); series mostly up to 57.1 µM
# Summary of the method: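 Counterscreen run in the same HEK293-ACE2 line as the pseudotyped-particle entry assay, without particles. Viability after 48 h at 37 C was read as ATP luminescence, scaled between cell-containing and cell-free wells.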
# Potency means the concentration at half of the fitted maximal effect.
SMILES,Potency,"activity change, negative = cytotoxicity"
C#Cc1cccc(Nc2ncnc3cc4c(cc23)OCCOCCOCCO4)c1,inactive,
CN(C(=O)CNC(=O)/C=C/c1cccc(Cl)c1)C1CCS(=O)(=O)CC1,inactive,
CC(C)n1cc(-c2ccc3c(c2)N(C)CC3)c2c(NS(=O)(=O)c3ccn(C)n3)ccnc21,inactive,
Cc1cc(C)c2c(c1)[C@@H](N(Cc1cc(C(F)(F)F)cc(C(F)(F)F)c1)c1nnn(C)n1)CCCN2CC1CCC(C(=O)O)CC1 (some centres undefined),inactive,
CC(=O)Nc1ccc(C(=O)Nc2ccccc2N)cc1,7.08 µM (active),
CCc1cccc2c3c([nH]c12)[C@@](CC)(CC(=O)O)OCC3,inactive,
O=c1cc(N2CCOCC2)oc2c(-c3ccc4c(c3)OCCO4)csc12,inactive,
COc1ccnc2[nH]cc(C(=O)C(=O)N3CCN(C(=O)c4ccccc4)C[C@H]3C)c12,inactive,
CCN1CCN(Cc2ccc(NC(=O)c3ccc(C)c(/C=C/c4cnc5[nH]ccc5c4OC)c3)cc2C(F)(F)F)CC1,35.5 µM (active),
CC(C)(C)Sc1c(CC(C)(C)C(=O)O)n(Cc2ccc(Cl)cc2)c2ccc(OCc3ccc4ccccc4n3)cc12,inactive,
C[C@H](CCC(=O)O)[C@H]1CC[C@H]2[C@@H]3[C@@H](O)C[C@@H]4C[C@H](O)CC[C@]4(C)[C@H]3CC[C@]12C,inactive,
C[C@@H]1C(=O)OC2[C@H](O)[C@]34[C@H]5C[C@@H](C(C)(C)C)[C@]36[C@@H](OC(=O)[C@@H]6O)O[C@@]4(C(=O)O5)[C@]21O (some centres undefined),inactive,
COC(=O)C1=C(C)NC(c2ncc(F)cc2F)=N[C@@H]1c1ccc(F)cc1Cl,inactive,
CN[C@@H](C)C(=O)N[C@H](C(=O)N1CCC[C@H]1c1nc(C(=O)c2ccc(F)cc2)cs1)C1CCCCC1,inactive,
COc1cc2c(cc1OCCCN1CCCC1)N=C(N)C21CCC1,inactive,
CC(C)S(=O)(=O)c1ccc2nccc(Nc3ccc4scnc4c3)c2c1,inactive,
COc1cc2ncnc(Oc3cccc(NC(=O)Nc4cc(C(C)(C)C(F)(F)F)on4)c3)c2cc1OC,inactive,
COc1cc(OC)c2c(=O)[nH]c(-c3cc(C)c(OCCO)c(C)c3)nc2c1,inactive,
N#Cc1ccnc(N2C(=O)CC[C@H]2C(=O)N(c2cncc(F)c2)C(C(=O)NC2CC(F)(F)C2)c2ccccc2Cl)c1 (some centres undefined),inactive,
CC(=O)O/N=C1/C(c2c(O)[nH]c3cc(Br)ccc23)=Nc2ccccc21,inactive,

SMILES,Potency,"activity change, negative = cytotoxicity"
CN(C)CCNC(=O)COc1c2cccc1Cc1cccc(c1OCC(=O)NCCN(C)C)Cc1cccc(c1OCC(=O)NCCN(C)C)Cc1cccc(c1OCC(=O)NCCN(C)C)C2,,-11.8% [at 11.3 µM]
Clc1cc2c(NC3CCCC3)nnc(-c3ccncc3)c2cc1Cl,inactive,
O=C(Nc1ccc2c(c1)CCN(Cc1ncn[nH]1)C2)c1ccccc1-c1ccc(C(F)(F)F)cc1,inactive,
CC1=C2[N-][C@H]([C@H](CC(N)=O)[C@@]2(C)CCC(=O)NC[C@@H](C)OP(=O)([O-])O[C@H]2[C@@H](O)[C@@H](n3cnc4cc(C)c(C)cc43)O[C@@H]2CO)[C@]2(C)N=C(C(C)=C3N=C(C=C4N=C1[C@@H](CCC(N)=O)C4(C)C)[C@@H](CCC(N)=O)[C@]3(C)CC(N)=O)[C@@H](CCC(N)=O)[C@]2(C)CC(N)=O.O.[Co+2],inactive,
CCCNC(=O)c1cn2ncnc(Nc3cc(C(=O)NC4CC4)ccc3C)c2c1C,inactive,
CC(/C=C/[C@@H]1C[C@]1(C)c1ccc2c(c1)C(C)(C)CCC2(C)C)=C\C(=O)O,inactive,
COc1ccc(C(=O)N2CCN(C(=O)/C=C/c3ccc(Br)cc3)CC2)cc1,inactive,
CCOc1cc(C(=O)N2CCC(N3CCN(C)CC3)CC2)ccc1Nc1ncc2c(n1)N(C1CCCC1)c1ccccc1C(=O)N2C,inactive,
O=C(/C=C/c1ccc(CN(CCO)CCc2c[nH]c3ccccc23)cc1)NO,inactive,
C[C@H](NC(=O)/C(C#N)=C/c1cccc(Br)n1)c1ccccc1,28.2 µM (active),
Cc1[nH]nc2ncc(C(=O)N3CCC[C@H]3c3ccc(Cl)cc3)cc12,inactive,
OC(c1ccc(-c2ccc(CN3CCN(Cc4ccncc4)CC3)cc2)c(F)c1)(C(F)(F)F)C(F)(F)F,inactive,
CC[C@H](Nc1ncnc2nc[nH]c12)c1oc2ccccc2c(=O)c1-c1cccc(F)c1,inactive,
CCOC(=O)c1ccnc(CNCC(=O)N(CC)CCN(C)C)c1,inactive,
C=CC(=O)Nc1cc(N2CCN(CC)CC2)ccc1Nc1cc(N(C)C(=O)Nc2c(Cl)c(OC)cc(OC)c2Cl)ncn1,inactive,
COC[C@@H](c1ccc(C(F)(F)F)cc1)N1CCN(C2(C)CCN(C(=O)c3c(C)ncnc3C)CC2)C[C@@H]1C,inactive,
NC1=N[C@@]2(c3cc(NC(=O)c4ccc(F)cn4)ccc3F)COC[C@H]2CS1,inactive,
CC1Oc2cc(cnc2N)-c2c(nn(C)c2C#N)CN(C)C(=O)c2ccc(F)cc21 (centres undefined),inactive,
C[C@H]1C[C@@H](n2c(Nc3ccc(OC(F)(F)F)cc3)nc3cc(CCC(=O)O)ccc32)CC(C)(C)C1,inactive,
